Consider nine compounds from PubChem BioAssay (EPA / NIEHS).

Results filed as inconclusive are left out. Calls of active or inactive are those of the source. The calls were made as follows, unless noted: active = hit-call score of the fitted dose curve at least 0.9, where 1 is the maximum; inactive = score below 0.9.

The nature of assay [1]: CEETOX_H295R_ANDR: CeeTox H295R High-throughput Steroidogenesis Assay for Androstenedione (ANDR) (AID 2283436). The note with it: actives raise or lower the signal. The method in brief:
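Medium from 48 h chemical-treated H295R adrenal cells was extracted with MTBE and androstenedione measured by LC-MS/MS. Activity was fit in both directions relative to DMSO. Cytotoxic concentrations were re-tested after dilution until MTT viability reached ≥70%.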

A short description of assay [2]: CEETOX_H295R_CORTIC: CeeTox H295R High-throughput Steroidogenesis Assay for Corticosterone (CORTIC) (AID 2283437). Conditions: actives raise or lower the signal. In outline: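 Medium corticosterone was quantified by tandem mass spectrometry following 48 hours of chemical exposure (0.1% DMSO) in human H295R cells previously stimulated 48 hours with 10 uM forskolin. Viability checked by MTT; chemicals diluted and retested when viability fell below 70%.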

The nature of assay [3]: CEETOX_H295R_CORTISOL: CeeTox H295R High-throughput Steroidogenesis Assay for Cortisol (AID 2283438).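 Also: cortisol secreted into medium quantified by LC-MS/MS.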 The note with it: actives raise or lower the signal. In outline:
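Read-out: cortisol in culture medium by reverse-phase C18 HPLC with ESI-positive tandem MS, after MTBE liquid-liquid extraction. Cells: human adrenal H295R, forskolin-primed (10 uM, 48 h) before 48 h chemical exposure in 0.1% DMSO.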

The nature of assay [4]: CEETOX_H295R_DOC: CeeTox H295R High-throughput Steroidogenesis Assay for DOC (AID 2283439). The note with it: actives raise or lower the signal. In outline:
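Human adrenocortical H295R cells, passages up to 10, received 10 uM forskolin for 48 h before chemical addition. After another 48 h exposure in 0.1% DMSO, secreted DOC was measured by LC-MS/MS, with gain or loss fitted against DMSO controls.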

A short description of assay [5]: CEETOX_H295R_PROG: CeeTox H295R High-throughput Steroidogenesis Assay for Progesterone (PROG) (AID 2283442). Conditions: actives raise or lower the signal. The method in brief:
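H295R human adrenal cells were prestimulated with 10 uM forskolin for 48 h, then exposed to test chemical (0.1% DMSO final) for 48 h. Medium progesterone was MTBE-extracted and quantified by HPLC-MS/MS, with bidirectional fitting against DMSO.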

A short description of assay [6]: CEETOX_H295R_TESTO: CeeTox H295R High-throughput Steroidogenesis Assay for Testosterone (TESTO) (AID 2283457).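 As to AC50: cells exposed to chemicals for 48 h before medium collection.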 The note with it: actives raise or lower the signal. In outline: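 H295R human adrenal cells in DMEM/F12 with ITS+ and Nu-Serum, exposed to chemicals for 48 h. Testosterone in medium measured by MTBE extraction, reverse-phase HPLC-MS/MS; bidirectional fit versus DMSO baseline. MTT viability checked in same wells.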

The nature of assay [7]: ATG_XTT_Cytotoxicity: Cytotoxicity Assessment in the Attagene TRANS-FACTORIAL HepG2 Assay (AID 2283584; active = hit-call score of the fitted dose curve at least 0.9, where 1 is the maximum). The method in brief:
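HepG2 human liver cells, transiently transfected with multiple GAL4-UAS reporter units, were dosed and read at 24 h by XTT as cell number. Loss of signal was fitted relative to DMSO negative control baseline.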

The nature of assay [8]: CEETOX_H295R_MTT_cell_viability: Viability Assessment in the CeeTox HT-H295R MTT Assay (AID 2283718). In outline: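 MTT reduction (0.5 mg/ml, 4 h at 37 C; absorbance at 570 and 650 nm) gave viability as background-corrected percent change versus controls. H295R cells had 48 h forskolin (10 uM) prestimulation, then 48 h chemical exposure at 0.1% DMSO.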
A short description of assay [9]: CEETOX_H295R_ESTRADIOL: CeeTox H295R High-throughput Steroidogenesis Assay for Estradiol (AID 2283440).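 Also: estradiol secreted into medium quantified by LC-MS/MS after dansyl derivatisation.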 Conditions: actives raise or lower the signal. In outline:
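H295R adrenocortical cells were prestimulated with 10 uM forskolin for 48 h, then exposed to test chemical in 0.1% DMSO for 48 h. Medium estradiol was extracted with MTBE, dansyl-derivatized and quantified by HPLC-MS/MS; bidirectional fit versus DMSO.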

Assay [10] can be described thus: CEETOX_H295R_ESTRONE: CeeTox H295R High-throughput Steroidogenesis Assay for Estrone (AID 2283441).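 Also: estrone secreted into medium measured by LC-MS/MS after dansyl derivatization.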 Conditions: actives raise or lower the signal. The method in brief: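 Forskolin-stimulated H295R cells are treated 48 h with chemical, and estrone in the medium is measured by LC-MS/MS. Activity is fitted in both directions relative to DMSO controls, with chemicals diluted until MTT viability reaches at least 70%.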

For assay [11], the target named is Cellular tumor antigen p53 (Homo sapiens) (UniProt P04637). Description: TOX21_p53_BLA_p2_ratio: Tox21 HCT-116 p53 Agonism Beta-lactamase Assay, Ratio, Phase 2 (AID 2283592; active = hit-call score of the fitted dose curve at least 0.9, where 1 is the maximum). In outline:
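Ratio endpoint: beta-lactamase cleavage of CCF4-AM, blue (460 nm) over green (530 nm). HCT116 reporter line; 16 h treatment, 37C; substrate 2 h RT.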

Assay [12] in a line: TOX21_p53_BLA_p3_viability: Viability Assessment in the Tox21 HCT-116 p53 Agonism Beta-lactamase Assay, Phase 3 (AID 2283593; active = hit-call score of the fitted dose curve at least 0.9, where 1 is the maximum;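 also: cells exposed to compound for 16 h before reading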). The method in brief:
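Cellular ATP was quantified by CellTiter-Glo luminescence, read after 30 min at room temperature. Beforehand, HCT116 cells (4000/well) received compound 5 h post-seeding, 217-fold diluted from DMSO, then incubated 16 h at 37C.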

In assay [13] the target is Cellular tumor antigen p53 (Homo sapiens) (UniProt P04637). Briefly: TOX21_p53_BLA_p3_ratio: Tox21 HCT-116 p53 Agonism Beta-lactamase Assay, Ratio, Phase 3 (AID 2283596; active = hit-call score of the fitted dose curve at least 0.9, where 1 is the maximum). In outline:
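Cells were seeded at 4000/well, rested 5 h at 37C, then dosed with DMSO compound solutions (217-fold dilution) for 16 h. CCF4-AM substrate was loaded for 2 h at room temperature, and the 460/530 nm emission ratio was fitted for gain of signal versus DMSO.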

A short description of assay [14]: TOX21_p53_BLA_p4_viability: Viability Assessment in the Tox21 HCT-116 p53 Agonism Beta-lactamase Assay, Phase 4 (AID 2283597; active = hit-call score of the fitted dose curve at least 0.9, where 1 is the maximum;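 also: hits lower the luminescence signal meaning cytotoxicity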). In outline: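 Cytotoxicity was inferred from loss of CellTiter-Glo luminescence. HCT116 cells had been dosed with compounds after 5 h plating, incubated 16 h at 37C and 5% CO2, and exposed to the CCF4-AM substrate for 2 h.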
The target of assay [15] is Cellular tumor antigen p53 (Homo sapiens) (UniProt P04637). Description: TOX21_p53_BLA_p5_ratio: Tox21 HCT-116 p53 Agonism Beta-lactamase Assay, Ratio, Phase 5 (AID 2283599; active = hit-call score of the fitted dose curve at least 0.9, where 1 is the maximum). In outline:
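Beta-lactamase reporter ratio (blue 460 nm over green 530 nm, 405 nm excitation) after 2 h CCF4-AM loading, in HCT-116 cells exposed 16 h at 37 C to compounds pinned at 217-fold dilution. Increases relative to DMSO baseline scored.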

Assay [16] in a line: TOX21_p53_BLA_p5_viability: Viability Assessment in the Tox21 HCT-116 p53 Agonism Beta-lactamase Assay, Phase 5 (AID 2283600; active = hit-call score of the fitted dose curve at least 0.9, where 1 is the maximum). In outline:
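Luciferase-coupled ATP quantitation of cells treated for 16 h (37C, 5% CO2) with test chemicals delivered in DMSO via a 217-fold dilution; 4000 cells/well; reagent incubated 30 min at room temperature before luminescence reading.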

For assay [17], the target named is Cellular tumor antigen p53 (Homo sapiens) (UniProt P04637). Briefly: TOX21_p53_BLA_p4_ratio: Tox21 HCT-116 p53 Agonism Beta-lactamase Assay, Ratio, Phase 4 (AID 2283601; active = hit-call score of the fitted dose curve at least 0.9, where 1 is the maximum). The method in brief:
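Signal is the blue/green (460nm/530nm) ratio of cleaved versus uncleaved CCF4-AM substrate, read after 2 h substrate loading. Cells were HCT116 carrying the p53-responsive beta-lactamase reporter, dosed 16 h at 37C, 5% CO2; CellTiter-Glo measured in parallel.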

Assay [18] deals with Thyroperoxidase (TPO), gene 54314. Description: CCTE_Simmons_AUR_rTPO: CCTE's Amplex UltraRed Assay for Thyroperoxidase (TPO) Inhibition, Simmons Lab (AID 2283662; active = hit-call score of the fitted dose curve at least 0.9, where 1 is the maximum;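 also: potency for loss of signal meaning inhibition of peroxidase activity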). In outline:
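Cell-free peroxidase activity assay using rat thyroid gland microsomes with excess H2O2 (300 uM) and 25 uM Amplex UltraRed. Compounds tested from 5 nM to 87.5 uM; fluorescence measured after 30 min at 37C, analysed relative to DMSO baseline.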

Assay [19] can be described thus: CCTE_Simmons_CellTiterGLO_HEK293T: Viability Assessment in CCTE's Assays for Thyroperoxidase (TPO) Inhibition, Simmons Lab (AID 2283665; active = hit-call score of the fitted dose curve at least 0.9, where 1 is the maximum;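 as to AC50: cells exposed to compound for 24 h before readout; actives reduce ATP signal below DMSO vehicle meaning cytotoxicity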). In outline: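 Luminescent ATP readout (CellTiter-Glo, 20 min at room temperature) after 24 hr exposure of HEK293T cells to 5 nM–87.5 uM final compound; signal loss relative to DMSO vehicle indicated cytotoxicity; dichlone titrated as positive control.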

Sequence of Cellular tumor antigen p53 (Homo sapiens) (P04637 whole entry, looked up): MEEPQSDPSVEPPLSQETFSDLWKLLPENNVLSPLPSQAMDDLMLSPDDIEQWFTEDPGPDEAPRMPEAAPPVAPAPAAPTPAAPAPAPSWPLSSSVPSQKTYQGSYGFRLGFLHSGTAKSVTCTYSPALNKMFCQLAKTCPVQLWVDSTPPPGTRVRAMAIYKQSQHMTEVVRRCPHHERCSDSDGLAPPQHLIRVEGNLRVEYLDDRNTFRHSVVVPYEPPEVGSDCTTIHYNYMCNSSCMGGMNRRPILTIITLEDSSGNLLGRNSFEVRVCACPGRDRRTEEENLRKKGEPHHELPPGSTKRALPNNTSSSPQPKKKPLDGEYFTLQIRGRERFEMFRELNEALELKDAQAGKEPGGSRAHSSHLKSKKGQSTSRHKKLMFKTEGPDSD

As usually defined, the AC50 is the concentration giving half of the maximal activity seen. For the compound `CCn1c2ccccc2c2ccccc21`, the AC50 in assay [1] and in [6] was 50 µM (active) each time. The call in assay [2], in [3], in assay [4], in [5], in assay [7] and in assay [8] was inactive.
As to `CCCCC(CC)COC(=O)c1ccc(N(C)C)cc1` (stereo not given), the call in assay [2], in assay [3], in assay [9], in [10], in assay [7] and in assay [11] was inactive. The compound was classed as inactive in assay [12], in [13], in [14], in assay [15], in [16] and in [17]. The outcome in assay [8] was inactive. The AC50 in assay [4] was 6.74 µM (active); in assay [5] it was 6.01 µM (active).
With `C[C@]12CC[C@H]3C(=CCc4cc(O)ccc43)[C@@H]1CCC2=O`, the concentration at half-maximal activity (AC50) in assay [1] is 8.03 µM (active); in [3] it was 13.7 µM (active); in assay [4], 0.811 µM (active); in [5], 0.502 µM (active); in assay [6], 4.29 µM (active); in assay [14] it was 15.8 µM (active). For the same compound, the values for the concentration at half-maximal activity (AC50) in assay [18] and in [19] were 13.9 µM (active) and 87.7 µM (active), respectively. Further, the call in [2], in [7], in assay [11], in assay [12], in [13] and in [15] was inactive. Further, the compound was called inactive in [16], in [17] and in assay [8].
For `CCN(CC)c1ccc(C=O)c(O)c1`, the outcome in assay [7] was inactive.
With `O=c1[nH]cccc1O`, the compound was classed as inactive in [2], in assay [3], in [9], in assay [10], in assay [5] and in assay [7]. The outcome in assay [19] and in assay [8] was inactive. The results for the AC50 in assay [4] and in assay [18] were 5.07 µM (active) and 0.115 µM (active), respectively.
Consider `N#Cc1ccccc1O`, for which the compound was called inactive in assay [2], in assay [3], in [5], in assay [7] and in assay [8]. In addition, in [4], the concentration at half-maximal activity (AC50) is 77.7 µM (active).
Take `CSc1ccc(O)cc1C`: the AC50 in assay [1] is 78 µM (active); in [2], 37.6 µM (active); in [9] it was 28.2 µM (active); in assay [10], 26.7 µM (active). The outcome in assay [3], in assay [4], in assay [5], in [6], in assay [7] and in [8] was inactive.
In the case of `O=C(Cl)c1ccc(Cl)cc1Cl`, the compound was classed as inactive in assay [7].
On to `Cc1cc(O)c(C(C)(C)C)cc1C(C)(C)C`, for which the compound was classed as inactive in assay [1], in assay [2], in assay [3], in assay [4], in assay [9] and in assay [10]. Besides, the compound was classed as inactive in [6], in assay [7] and in assay [8]. The AC50 was 2.64 µM (active) in assay [5]; 70.8 µM (active) in assay [11]; 87 µM (active) in [12]; 87.3 µM (active) in assay [13]; 30.9 µM (active) in assay [14]; 57.2 µM (active) in assay [15]. Moreover, the results for the concentration at half-maximal activity (AC50) in assay [16] and in assay [17] were 34.3 µM (active) and 44.8 µM (active), respectively.
